In PubChem BioAssay (Tox21):
Inconclusive results are not listed. The source made the active and inactive calls. Unless noted, the call rests on the fitted dose curve; in most records, active means well fitted curve in the direction sought with a large enough effect in the repeat runs; inconclusive means weak or mixed curves; inactive means no such curve, though single readings can be large; an effect the other way counts as inactive or inconclusive.

Tests used:
[1] = qHTS assay to identify small molecule agonists of the hypoxia (HIF-1) signaling pathway (AID 1224846; active means well fitted activation curve with a large enough effect in the signal ratio in the repeat runs, not every such curve was filed as active; the % refers to the signal ratio)
In short: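 ME-180 HRE-bla reporter cells; compounds in DMSO, 17 h at 37C; read-out beta-lactamase via CCF4-AM FRET.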

[2] = qHTS assay to identify small molecule antagonists of the estrogen related receptor (ERR) signaling pathway from Tox21 library (AID 1224848); further: nearly all actives have a fitted effect of over 50% in size; further: potency means the concentration at half of the fitted maximal effect
In short: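 Quantitative high-throughput format: ERR reporter cells (2,000/well) pre-incubated 6 h, treated 18 h at 37 C with compounds in DMSO alongside positive and negative controls, then read by ONE-Glo luminescence.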

[3] = qHTS assay to identify small molecule agonists of the estrogen related receptor (ERR) signaling pathway from Tox21 library (AID 1224849; calls by dose curve; further: nearly all actives have a fitted effect of over 15% in size); settings: ERR reporter cell line, ONE-Glo luciferase, 18 h; at 92.4 µM (top of the series) unless noted
In short: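 Luciferase activity in ERR pathway reporter cells served as the agonist readout; exposure lasted 18 h at 37 C, with ONE-Glo detection after 30 min at room temperature.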

[4] = qHTS RealTime-Glo MT Cell Viability Assay in HepG2 cells - 24 hour (AID 1224867); further: nearly all actives have a fitted effect of over 50% in size
In short: (§1)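 Cell number in HepG2 cultures estimated from NanoLuc luminescence generated by metabolic reduction of a prosubstrate by living cells. The homogeneous, nonlytic format allowed repeated reads at 0, 8, 16, 24, 32 and 40 h of compound exposure.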

[5] = qHTS RealTime-Glo MT Cell Viability Assay in HEK293 cells - 32 hour (AID 1224868); further: nearly all actives have a fitted effect of over 50% in size; further: potency means the concentration at half of the fitted maximal effect
In short: (§2)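 Homogeneous bioluminescent viability format in HEK293 cells (600 cells/well). Following 5 h at 37 C/5% CO2, 23 nL compound was pintooled; the signal was measured repeatedly during 40 h incubation.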

[6] = A CellTox Green Cytotoxicity Assay to monitor cytotoxicity in HEK293 cells - 0 hour (AID 1224869); further: nearly all actives have a fitted effect of over 50% in size
In short: (§3)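 Real-time, in one plate: 600 HEK293 cells/well with dead-cell DNA dye, pinned compound after 5 h, 37 C incubation over 40 h; viable cells give no appreciable fluorescence.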

[7] = qHTS RealTime-Glo MT Cell Viability Assay in HepG2 cells - 40 hour (AID 1224870); further: nearly all actives have a fitted effect of over 50% in size; further: potency means the concentration at half of the fitted maximal effect
In short: (§4)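 HepG2 cells (600/well) mixed with RealTime-Glo MT reagent, settled 5 h at 37 C/5% CO2 before compound addition. Nonlytic NanoLuc luminescence from viable-cell prosubstrate reduction read repeatedly during 40 h treatment at 37 C.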

[8] = A CellTox Green Cytotoxicity Assay to monitor cytotoxicity in HEK293 cells - 40 hour (AID 1224871); further: nearly all actives have a fitted effect of over 45% in size; further: potency means the concentration at half of the fitted maximal effect
In short: as §3

[9] = qHTS RealTime-Glo MT Cell Viability Assay in HEK293 cells - 40 hour (AID 1224874); settings: RealTime-Glo luminescence; max response: active compounds read low; further: nearly all actives have a fitted effect of over 50% in size; further: potency means the concentration at half of the fitted maximal effect
In short: (§5)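 Kinetic, non-lysing viability readout. Seed HEK293 (600/well) with reagent, incubate 5 h at 37 C/5% CO2, pin 23 nL compound in DMSO, incubate at 37 C, read luminescence at 0, 8, 16, 24, 32, 40 h.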

[10] = A CellTox Green Cytotoxicity Assay to monitor cytotoxicity in HEK293 cells - 24 hour (AID 1224875); further: nearly all actives have a fitted effect of over 45% in size
In short: as §3

[11] = A CellTox Green Cytotoxicity Assay to monitor cytotoxicity in HepG2 cells - 16 hour (AID 1224876); further: nearly all actives have a fitted effect of over 45% in size; further: potency means the concentration at half of the fitted maximal effect
In short: (§6)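 Cytotoxicity was tracked as dead-cell DNA fluorescence in HepG2 cells treated with test compounds at 37 C; each time-point value comes from one kinetic series spanning 0, 8, 16, 24, 32 and 40 h.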

[12] = qHTS RealTime-Glo MT Cell Viability Assay in HepG2 cells - 32 hour (AID 1224877); further: nearly all actives have a fitted effect of over 55% in size
In short: as §1

[13] = A CellTox Green Cytotoxicity Assay to monitor cytotoxicity in HepG2 cells - 24 hour (AID 1224878); further: nearly all actives have a fitted effect of over 45% in size; further: potency means the concentration at half of the fitted maximal effect
In short: as §6

[14] = A CellTox Green Cytotoxicity Assay to monitor cytotoxicity in HepG2 cells - 40 hour (AID 1224879); further: nearly all actives have a fitted effect of over 40% in size; further: potency means the concentration at half of the fitted maximal effect
In short: as §6

[15] = qHTS RealTime-Glo MT Cell Viability Assay in HEK293 cells - 0 hour (AID 1224880)
In short: as §5

[16] = A CellTox Green Cytotoxicity Assay to monitor cytotoxicity in HEK293 cells - 32 hour (AID 1224881); further: nearly all actives have a fitted effect of over 40% in size
In short: as §3

[17] = qHTS assay to identify small molecule agonists of H2AX - cell viability counter screen (AID 1224847; calls by dose curve; further: nearly all actives have a fitted effect of over 30% in size; further: potency means the concentration at half of the fitted maximal effect)
In short: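 Viability of CHO-K1 (wild type) cells after 3 hr compound exposure was measured by CellTiter-Glo luminescence.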

[18] = qHTS RealTime-Glo MT Cell Viability Assay in HEK293 cells - 16 hour (AID 1224872); further: nearly all actives have a fitted effect of over 50% in size; further: potency means the concentration at half of the fitted maximal effect
In short: as §2

[19] = qHTS RealTime-Glo MT Cell Viability Assay in HepG2 cells - 8 hour (AID 1224873); further: nearly all actives have a fitted effect of over 55% in size
In short: as §4
On the % scale 0 is the no-effect control and ±100 the full control effect.

CC(C)CC(=O)C1C(=O)c2ccccc2C1=O
active: Potency [2] 30.6 µM
inactive: Potency [1] | activity change, positive = activation [3] -53.7% | Potency [4] | Potency [5] | Potency [6] | Potency [7] | Potency [8] | max response [9] 0.634% | Potency [10] | Potency [11] | Potency [12] | Potency [13] | Potency [14] | Potency [15] | Potency [16]

O=C(O)C(S)C(S)C(=O)O (centres undefined)
inactive: Potency [1] | Potency [17] | Potency [4] | Potency [5] | Potency [6] | Potency [7] | Potency [8] | Potency [18] | Potency [19] | max response [9] 3.09% | Potency [10] | Potency [11] | Potency [12] | Potency [13] | Potency [14] | Potency [15] | Potency [16]

Cc1cccc(C)c1OCC(=O)N[C@@H](Cc1ccccc1)[C@@H](O)C[C@H](Cc1ccccc1)NC(=O)[C@H](C(C)C)N1CCCNC1=O
inactive: Potency [1] | activity change, positive = activation [3] -59.8% [at 42.5 µM] | Potency [6] | Potency [7] | Potency [19] | Potency [12] | Potency [14] | Potency [15]
active: Potency [2] 23.7 µM | Potency [5] 23.9 µM | Potency [18] 23.9 µM | Potency [9] 23.9 µM

CN(C)CCN(Cc1ccc(Cl)cc1)c1ccccn1
inactive: Potency [1] | Potency [17] | Potency [4] | Potency [5] | Potency [6] | Potency [7] | Potency [8] | Potency [18] | max response [9] -11% | Potency [10] | Potency [12] | Potency [13] | Potency [14] | Potency [15] | Potency [16]

Cc1cccc(C)c1NC(=O)CN(CC(=O)O)CC(=O)O
inactive: Potency [1] | Potency [17] | Potency [4] | Potency [5] | Potency [6] | Potency [7] | Potency [8] | Potency [19] | max response [9] 5.56% | Potency [10] | Potency [13] | Potency [14]

CCCCCC[C@@H](O)C/C=C\CCCCCCCC(=O)OC
inactive: Potency [1] | Potency [17] | Potency [2] | activity change, positive = activation [3] 3.83% | Potency [6] | Potency [7] | Potency [8] | Potency [18] | Potency [19] | max response [9] 0.122% | Potency [10] | Potency [11] | Potency [12] | Potency [13] | Potency [14] | Potency [15] | Potency [16]

O=[N+]([O-])c1ccc2[nH]ncc2c1
inactive: Potency [1] | Potency [17] | Potency [4] | Potency [5] | Potency [6] | Potency [7] | Potency [8] | Potency [18] | Potency [19] | max response [9] -13.3% | Potency [10] | Potency [11] | Potency [12] | Potency [13] | Potency [14] | Potency [15]

COc1cc(Cl)ccc1Oc1ccc(Cl)cc1Cl
inactive: Potency [1] | Potency [2] | Potency [4] | Potency [5] | Potency [6] | Potency [7] | Potency [8] | Potency [19] | max response [9] -24.6% | Potency [10] | Potency [11] | Potency [12] | Potency [13] | Potency [14] | Potency [16]
active: Potency [17] 97.9 µM

CCCCc1ncc(/C=C(\Cc2cccs2)C(=O)O)n1Cc1ccc(C(=O)O)cc1
inactive: Potency [1] | Potency [17] | Potency [4] | Potency [6] | Potency [7] | Potency [8] | Potency [18] | Potency [19] | max response [9] 2.83% | Potency [10] | Potency [11] | Potency [12] | Potency [13] | Potency [14] | Potency [15] | Potency [16]

Clc1ccc2c(c1)CCc1cccnc1C2=C1CCNCC1
active: Potency [7] 23.9 µM | Potency [13] 23.9 µM | Potency [14] 23.9 µM
inactive: Potency [1] | Potency [17] | Potency [6] | Potency [19] | Potency [10]

CC(=O)c1ccc2c(c1)N(CCCN1CCC(CCO)CC1)c1ccccc1S2
inactive: Potency [1] | Potency [17] | Potency [4] | Potency [6] | Potency [7] | Potency [19] | Potency [10] | Potency [12] | Potency [15]
active: Potency [5] 21.3 µM | Potency [8] 23.9 µM | Potency [9] 21.3 µM | Potency [11] 21.3 µM | Potency [13] 23.9 µM | Potency [14] 23.9 µM

Cn1c(=O)cc(Oc2ccc(F)cc2F)c2cnc(NCC(C)(C)O)nc21
active: Potency [2] 30.6 µM
inactive: Potency [1] | activity change, positive = activation [3] -55.2% | Potency [6] | Potency [7] | Potency [8] | Potency [19] | Potency [10] | Potency [11] | Potency [12] | Potency [13] | Potency [14] | Potency [16]

Nc1ccc(N)c2c1C(=O)c1ccccc1C2=O
active: Potency [17] 50.5 µM | Potency [2] 43.3 µM
inactive: activity change, positive = activation [3] -37.5% | Potency [4] | Potency [6] | Potency [7] | Potency [8] | Potency [10] | Potency [11] | Potency [12] | Potency [14] | Potency [15] | Potency [16]

C=CC(=O)OCCOCCOC(=O)C=C
active: activity change, positive = activation [3] -74.8% | Potency [9] 31 µM | Potency [14] 49.2 µM
inactive: Potency [2] | Potency [6] | Potency [15]

O=C(Cl)c1cc(C(=O)Cl)cc(C(=O)Cl)c1
inactive: Potency [17] | Potency [6] | Potency [15]
active: Potency [5] 49 µM | Potency [9] 49 µM

CC(C)Cc1ccc(C(C)C(=O)OCc2ccccn2)cc1 (centres undefined)
inactive: Potency [17] | Potency [4] | Potency [6] | Potency [7] | Potency [8] | Potency [19] | Potency [10] | Potency [12] | Potency [13] | Potency [14] | Potency [15] | Potency [16]
